Assay results as given in PubChem BioAssay (EPA / NIEHS).
Values joined by “and” are separate entries in the source; they are usually repeats but may differ in a detail not shown here. Equal values may be shown once. Records with an inconclusive call do not appear. Where a structure was tested more than once in an assay, its records may differ in their call. Active and inactive are the calls of the source. How the source made its calls: active means hit-call score of the fitted dose curve at least 0.9, where 1 is the maximum; inconclusive means response in the unintended direction; inactive means score below 0.9.

Columns and labels:
[1] = target: Cellular tumor antigen p53 (Homo sapiens) (UniProt P04637); experiment: TOX21_p53_BLA_p3_ratio: Tox21 HCT-116 p53 Agonism Beta-lactamase Assay, Ratio, Phase 3 (AID 2283596)
In short: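 HCT116 p53-bla cells (4000/well) given compound in DMSO (217-fold dilution) after 5 h, incubated 16 h at 37C. CCF4-AM substrate 2 h at room temperature; 460/530 nm emission ratio, gain fitted against DMSO.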

[2] = TOX21_p53_BLA_p4_viability: Viability Assessment in the Tox21 HCT-116 p53 Agonism Beta-lactamase Assay, Phase 4 (AID 2283597);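 further: hits lower the luminescence signal meaning cytotoxicity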
In short: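 HCT-116 p53-bla cells, 4000/well, dosed after 5 h attachment and incubated 16 h at 37 °C, 5% CO2. Viability from CellTiter-Glo ATP luminescence after 30 min at room temperature, taken after the beta-lactamase read; loss of signal indicates cytotoxicity.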

[3] = target: Cellular tumor antigen p53 (Homo sapiens) (UniProt P04637); experiment: TOX21_p53_BLA_p5_ratio: Tox21 HCT-116 p53 Agonism Beta-lactamase Assay, Ratio, Phase 5 (AID 2283599)
In short: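 Beta-lactamase reporter ratio (blue 460 nm over green 530 nm, 405 nm excitation) after 2 h CCF4-AM loading, in HCT-116 cells exposed 16 h at 37 C to compounds pinned at 217-fold dilution. Increases relative to DMSO baseline scored.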

[4] = TOX21_p53_BLA_p5_viability: Viability Assessment in the Tox21 HCT-116 p53 Agonism Beta-lactamase Assay, Phase 5 (AID 2283600)
In short: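 HCT-116 p53 beta-lactamase reporter cells, 4000/well, were exposed to compound (pin transfer, 217-fold dilution) for 16 hours at 37C. Cellular ATP was read by CellTiter-Glo luminescence after 30 min at room temperature.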

[5] = target: Cellular tumor antigen p53 (Homo sapiens) (UniProt P04637); experiment: TOX21_p53_BLA_p4_ratio: Tox21 HCT-116 p53 Agonism Beta-lactamase Assay, Ratio, Phase 4 (AID 2283601)
In short: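 Signal is the blue/green (460nm/530nm) ratio of cleaved versus uncleaved CCF4-AM substrate, read after 2 h substrate loading. Cells were HCT116 carrying the p53-responsive beta-lactamase reporter, dosed 16 h at 37C, 5% CO2; CellTiter-Glo measured in parallel.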

[6] = Tanguay_ZF_120hpf_MORT_legacy: (Legacy) Oregon State University Tanguay Lab 120 Hour Post-fertilization zebrafish Assay for Mortality (AID 2283633);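 on AC50: fitted as increase in binary mortality versus DMSO negative control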
In short: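 Dechorionated Tropical 5D wild-type zebrafish embryos, one per well from 6 hpf, static exposure in 0.64% DMSO at 28C until 120 hpf. Mortality scored as binary by brightfield microscopy at 24 and 120 hpf.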

[7] = Tanguay_ZF_120hpf_YSE_legacy: (Legacy) Oregon State University Tanguay Lab 120 Hour Post-fertilization zebrafish Assay for Yolk Sac Edema (AID 2283634);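 on AC50: actives raise the incidence of yolk sac edema above the DMSO baseline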
In short: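 Dechorionated Tropical 5D wild-type zebrafish embryos were exposed statically, one per well, from 6 to 120 hpf at 28C in 0.64% DMSO. Yolk sac edema was scored present/absent by brightfield at 120 hpf, and dead embryos were excluded.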

[8] = Tanguay_ZF_120hpf_AXIS_legacy: (Legacy) Oregon State University Tanguay Lab 120 Hour Post-fertilization zebrafish Assay for Body Axis Malformation (AID 2283635);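 on AC50: potency for an increased fraction of larvae scored with body axis malformation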
In short: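 Dechorionated wild-type Tropical 5D zebrafish embryos, one per well, statically exposed from 6 hpf to 120 hpf at 28C in 0.64% DMSO final. Body axis malformation scored present/absent by brightfield microscopy at 120 hpf; dead embryos excluded.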

[9] = Tanguay_ZF_120hpf_SNOU_legacy: (Legacy) Oregon State University Tanguay Lab 120 Hour Post-fertilization zebrafish Assay for Snout Malformation (AID 2283637)
In short: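 Snout malformation read as a yes/no call on brightfield images of 120 hpf larvae (Tropical 5D strain). Static exposure began at 6 hpf on dechorionated embryos in 0.64% DMSO, with gain of signal analysed versus DMSO controls.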

[10] = Tanguay_ZF_120hpf_EYE_legacy: (Legacy) Oregon State University Tanguay Lab 120 Hour Post-fertilization zebrafish Assay for Eye Malformation (AID 2283636)
In short: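 Read-out is binary presence or absence of eye malformation, scored by brightfield microscopy at 120 hpf. Single larvae were exposed from 6 hpf in embryo medium containing 0.64% DMSO, with DMSO as baseline.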

Measured: AC50

Chain of Cellular tumor antigen p53 (Homo sapiens) (P04637 whole entry, looked up): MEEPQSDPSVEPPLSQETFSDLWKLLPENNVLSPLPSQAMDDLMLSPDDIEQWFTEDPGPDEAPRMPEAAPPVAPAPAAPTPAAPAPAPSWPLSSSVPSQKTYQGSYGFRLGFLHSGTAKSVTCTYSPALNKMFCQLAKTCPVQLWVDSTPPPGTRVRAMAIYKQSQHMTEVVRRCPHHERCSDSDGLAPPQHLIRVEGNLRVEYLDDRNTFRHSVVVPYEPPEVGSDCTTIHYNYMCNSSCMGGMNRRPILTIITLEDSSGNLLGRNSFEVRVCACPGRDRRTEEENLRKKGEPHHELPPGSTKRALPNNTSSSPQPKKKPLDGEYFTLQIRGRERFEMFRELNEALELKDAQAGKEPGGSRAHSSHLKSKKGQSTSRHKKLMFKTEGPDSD

CCCCCCCCCCCC[N+](C)(C)C
active: [1] 21 µM and 16 µM and 46.1 µM | [2] 83.2 µM and 46 µM and 46.1 µM | [3] 33.3 µM | [5] 37.4 µM and 17.3 µM and 46.4 µM
inactive: [3] | [4] | [6] | [7] | [8] | [9]

CCCCCCCCCC(=O)O
inactive: [1] | [2] | [3] | [4] | [5] | [7] | [8] | [10] | [9]

CC(=O)N1CCN(c2ccc(OC[C@H]3CO[C@](Cn4ccnc4)(c4ccc(Cl)cc4Cl)O3)cc2)CC1
inactive: [1] | [2] | [3] | [4] | [5] | [6] | [7] | [8] | [9]
active: [1] 58.3 µM | [2] 58.7 µM | [3] 46.1 µM | [4] 64.4 µM | [5] 44.3 µM

Clc1ccccc1C(c1ccccc1)(c1ccccc1)n1ccnc1
inactive: [1] | [3] | [4] | [6] | [10]
active: [1] 74.1 µM | [2] 34.5 µM and 15.3 µM | [3] 86.2 µM | [4] 85.1 µM | [5] 60.2 µM and 16.6 µM | [7] 14.6 µM | [8] 14.8 µM

C[C@]12CC[C@@H]3c4ccc(O)cc4CC[C@H]3[C@@H]1CC[C@H]2O
active: [1] 67.5 µM and 15.8 µM | [3] 73.4 µM and 16.7 µM | [5] 26.2 µM
inactive: [2] | [7] | [8] | [10]

O=C(O)c1ccccc1C(=O)OCc1ccccc1
inactive: [1] | [3] | [4] | [5] | [6] | [7] | [8] | [9]

CC[C@H](NC(=O)c1cc(F)ccc1NS(=O)(=O)c1cccc2cccnc12)c1ccccc1
inactive: [1] | [2] | [3] | [8] | [9]
active: [5] 67.2 µM

Cc1ccc(C(C)C)cc1
inactive: [1] | [2] | [3] | [4] | [5] | [7] | [8] | [9]

CCN(CC)C(=O)c1cc(S(=O)(=O)Cc2ccccc2)c(N2CCC(c3ccccc3)CC2)cc1N(CC)CCN(C)C
active: [2] 17.9 µM and 25.1 µM | [4] 40.1 µM | [5] 32.6 µM and 42.6 µM | [8] 18.2 µM | [9] 18 µM
inactive: [1] | [3] | [7] | [10]

CN(C)c1ccc(C(=C2C=CC(=[N+](C)C)C=C2)c2ccc(N(C)C)cc2)cc1
inactive: [8]
active: [1] 9.02 µM and 31.5 µM and 8.23 µM | [2] 28.8 µM and 20.6 µM and 14.3 µM | [3] 47.3 µM and 34 µM and 25.4 µM | [4] 46.1 µM and 27 µM and 14.5 µM | [5] 52.5 µM and 51.7 µM and 30.8 µM

CCCC(=O)OCCC(C)C
inactive: [1] | [2] | [3] | [4] | [6] | [7] | [8] | [10]

CCO[Si](CCCNC(N)=O)(OCC)OCC
inactive: [1] | [3] | [5] | [8] | [10]

CCCCCc1ccc(N)cc1
inactive: [1] | [2] | [4] | [5] | [7] | [8]

Cc1ccc2oc(CN(Cc3ccccc3)C(=O)Nc3c(F)cc(F)cc3F)c(-c3ccc(Cl)cc3)c2c1
inactive: [1] | [2] | [3] | [4] | [5] | [7] | [8] | [10] | [9]

O=C1c2ccccc2C(=O)N1CCc1noc(-c2ccc(CN3CCCCCC3)s2)n1
inactive: [1] | [2] | [3] | [4] | [6] | [7] | [8] | [10] | [9]

COc1cccc([C@H](O)C2CCN(CCc3ccc(F)cc3)CC2)c1OC
inactive: [2] | [3] | [4] | [6] | [10]
active: [7] 44.9 µM | [8] 34 µM

O=C(OCCCCCCOC(=O)c1ccccc1)c1ccccc1
inactive: [2] | [3] | [5] | [7] | [8]

CCCCOC(=O)CC(CC(=O)OCCCC)(OC(C)=O)C(=O)OCCCC
inactive: [1] | [2] | [4] | [5] | [7] | [8]

Cc1oc2c(NC(=O)c3c(Cl)cccc3Cl)cccc2c1C(C)(C)O
inactive: [1] | [2] | [3] | [4] | [7] | [8] | [10]
active: [6] 26 µM
